About 83,000 compounds went through this panel and 20% of them were active in at least one assay; those are over-represented in the sample as a whole.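 Testing used 96-well plates and a 48-hour single-concentration exposure. Example: -40 means 40% of the starting cells died.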 Calls of active or inactive are those of the source. The calls were made as follows: active = growth percent below 10; inactive = the rest.

For this assay, the system named is ACHN renal. Description: NCI-60 one-dose screen, 48 h (100 = growth as untreated, 0 = no growth, -100 = all killed). The settings on record: 10 µM unless noted.
With `Cc1cc(C)c(S(=O)(=O)N2CCN(c3cc4c(cc3F)c(=O)c(C(=O)O)cn4C3CC3)CC2)c(C)c1`, the growth was 51.3% (inactive).

Consider `CCn1cc(C(=O)O)c(=O)c2cc(F)c(N3CCN(S(=O)(=O)c4ccc(OC)c(OC)c4)CC3)cc21`, for which the growth is 93% (inactive).

Regarding `Cc1ccc(S(=O)(=O)OCC(=O)Nc2ccc(C(=O)O)c(O)c2)cc1`, the growth was 102% (inactive).

Turning to `O=S(=O)(c1ccccc1)n1ccc(-c2ccc3c(c2)CCO3)n1`, the growth is 78.4% (inactive).

Take `Clc1ccc(-c2nc(-c3ccco3)cn3ccnc23)cc1`: the growth was 8.59% (active).

Regarding `CCn1cc(C(=O)O)c(=O)c2cc(F)c(N3CCN(S(=O)(=O)c4cccc5ccccc45)CC3)cc21`, the growth is -3.57% (active).

Regarding `O=P([O-])(O)OP(=O)([O-])O.[NH-][C@H]1CCCC[C@@H]1[NH-].[OH-].[OH-].[Pt+4]`, the growth is 86.3% (inactive).

`O=C(CC(O)c1ccncc1)c1ccccc1` (centres undefined): the growth is -28.5% (active).

`O=c1oc2c([nH]c3ccc4ccccc4c32)c2ccccc12`: the growth is 110% (inactive).

As to `Nc1c(C(=O)Nc2ccccc2)sc2nc3c(cc12)CCC3`, the growth was 96% (inactive).

For `COc1ccc(C2CC(c3cccs3)=NN2c2ccc(S(=O)(=O)NC(=O)NCc3cccc(OC)c3)cc2)cc1` (centres undefined), the growth is 93.2% (inactive).

Regarding `COc1cc(NC(=O)CSc2nc3ccc(C)cc3c(=O)n2-c2ccccc2)cc(OC)c1OC`, the growth was 90.2% (inactive).

Take `Cc1ccc(S(=O)(=O)OC2COCOC2C(OS(=O)(=O)c2ccc(C)cc2)C2OCOCC2OS(=O)(=O)c2ccc(C)cc2)cc1` (centres undefined): the growth is 105% (inactive).

Regarding `CC(=O)Nc1ccc(S(=O)(=O)N2C(=O)CCC2C(=O)Nc2ccc(Br)cc2)cc1` (centres undefined), the growth was 45.3% (inactive).

As for `O=C(O)c1ccc(-n2c(=O)c3ccccc3c3ccccc3c2=O)cc1`, the growth was 103% (inactive).

Turning to `CS(=O)(=O)N(c1cc(-c2ccc3ncnc(Nc4cccc(Cl)c4)c3c2)cnc1Cl)S(C)(=O)=O`, the growth is 11.7% (inactive).

Regarding `CN(C)c1ncc(-c2ccc(C(F)(F)F)cc2)c(NC2CCCCCC2)n1`, the growth was 16.5% (inactive).

On to `O=S(=O)(NCCNc1cc(-c2cn(-c3ccccc3)nc2-c2ccccc2)ccn1)c1cccc2ccccc12`, for which the growth was 51.7% (inactive).

Take `CC/C=C\C[C@H](O)C/C=C1/C(=O)C(Cl)=C[C@@H]1C/C=C\CCCC(=O)O`: the growth is 45.3% (inactive).

`CC[C@H](C)[C@@H]1NC(=O)[C@H]([C@@H](C)O)NC(=O)C(Cc2ccccc2)NC(=O)[C@@H]2CCCN2C(=O)C(C(C)C)NC(=O)C(Cc2ccccc2)NC(=O)CNC(=O)[C@@H]2CCCN2C1=O` (some centres undefined): the growth was 58.7% (inactive).

With `O=C(Nc1cc(C(F)(F)F)cc(C(F)(F)F)c1)Nc1ccc(OCc2nnc(-c3ccc(Cl)cc3)o2)c(F)c1`, the growth was -6.91% (active).

As for `Oc1ccc(N=Cc2ccccc2)cc1`, the growth is 57.3% (inactive).

Regarding `Nc1ccccc1C#C/C=C\C#Cc1cccc(O)c1`, the growth was 36.4% (inactive).

For `CCn1cc(C(=O)O)c(=O)c2cc(F)c(N3CCN(S(=O)(=O)c4ccc(Cl)cc4Cl)CC3)cc21`, the growth was -54.6% (active).

As for `COc1cc(CNC(=O)CSc2nc3ccccc3c(=O)n2Cc2cc(OC)c(OC)c(OC)c2)cc(OC)c1OC`, the growth was 98.1% (inactive).

In the case of `COc1cc(CCn2nnc3c(NCCCCO)ncnc32)cc(OC)c1`, the growth is 106% (inactive).

Regarding `C/C(=C\c1csc(C)n1)[C@@H]1C[C@@H]2O[C@]2(C)CCC[C@H](C)[C@H](O)[C@@H](C)C(=O)C(C)(C)[C@@H](O)CC(=O)N1`, the growth is -100% (active).

Take `COc1ccc(S(=O)(=O)N2CCN(c3cc4c(cc3F)c(=O)c(C(=O)O)cn4C3CC3)CC2)c(OC)c1`: the growth was 94.9% (inactive).

`CC[C@]1(O)C[C@@H]2CN(Cc3c([nH]c4ccccc34)[C@@](C(=O)OC)(c3cc4c(cc3OC)N(C)[C@H]3[C@@](O)(C(=O)OC)[C@H](OC(C)=O)[C@]5(CC)[C@@H]6C[C@@H]6CN6CC[C@]43[C@@H]65)C2)C1`: the growth is 47.8% (inactive).

With `COC1=CC(c2ccc[nH]2)=N/C1=C\c1[nH]c(C)c(C(=O)CCCCC(=O)Oc2ccc3c(c2)CCC2C3CC[C@]3(C)[C@@H](O)CC[C@@H]23)c1C` (some centres undefined), the growth is 62.9% (inactive).

With `N#Cc1ncc(-c2ccc(F)c(F)c2F)c(NC2CCCCCC2)n1`, the growth is 84.7% (inactive).

In the case of `O=C(O)c1cn(C2CC2)c2cc(N3CCN(S(=O)(=O)c4ccc(Cl)c(Cl)c4)CC3)c(F)cc2c1=O`, the growth was 4.95% (active).

For the compound `CCCCCCCCCCCCOB(OCCCCCCCCCCCC)OCCCCCCCCCCCC`, the growth was 109% (inactive).

For the compound `CNC(C)=O`, the growth was 118% (inactive).

Take `COc1cc2nc(N3CCC[C@@H](NC4=CC(=O)c5ccccc5C4=O)C3)nc(N)c2cc1OC`: the growth was 72% (inactive).

In the case of `COC(=O)[C@H]1[C@H](OC)[C@@H](OC(=O)/C=C/c2ccncc2)CC2CN3CCc4c([nH]c5cc(OC)ccc45)[C@@H]3C[C@@H]21` (some centres undefined), the growth is 63% (inactive).

On to `Clc1nc(-c2cccnc2)nc2sc3c(c12)CCCCCC3`, for which the growth was 105% (inactive).

Regarding `O=c1oc2cc(OS(=O)(=O)c3ccc(F)cc3)ccc2c2c1CCCCC2`, the growth was 84.9% (inactive).

Regarding `CC(=O)C1CCC(C)=CC1=O` (centres undefined), the growth is 98.4% (inactive).

Source of the values: PubChem BioAssay (NCI).
